An excerpt weighted towards active compounds, which were near 3.3% of everything screened.
697 NFkB inh: inhibitors of PMA/ionomycin-induced NF-kB reporter, 697 cells, primary screen, B-cell NF-kB inhibitor project, cell-based, luminescence, uHTS; inhibition, % at 4 µM; hit rate 0.33% among 330,000; AID 435022, 2010; 697 B-cell NF-kB luciferase reporter, 16 h; in the data active = inhibition above about 35%
esBAF inh: Bmi1 luciferase reporter increase in mESCs, primary screen, esBAF inhibitor project, mouse ES cells, Bmi1 luciferase knock-in, single point | 24 h; 100% = twice the neutral-well signal | reporter increase, % at 12.5 µM | hit rate 2% among 350,000; in the data active = activation above about 40%;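 note: 0% = median of the plate's neutral control wells and 100% = double that signal; a rise in the Bmi1 reporter signal indicates esBAF inhibition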
Gli-Sufu antag: Gli-Sufu pathway antagonists, primary screen, luciferase luminescence, Sufu-KO-LIGHT cells, uHTS. Sufu-KO-LIGHT fibroblasts, Gli luciferase reporter luminescence. inhibition, % at 5 µM. hit rate 0.74% among 340,000. AID 588413, 2011;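 active = inhibition above about 55%, limit read from the data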;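 note: 0% = DMSO-treated cells and 100% = wells with medium but no cells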
Jurkat NFkB inh: inhibitors of induced NF-kB luciferase reporter, primary screen, TCR NF-kB activation inhibitor project, cell-based, luminescence, uHTS. Jurkat, PMA/ionomycin-induced NF-kB luciferase reporter. inhibition, % at 4 µM. hit rate 0.53% among 330,000. AID 435003, 2010; in the data active = inhibition above about 50%
SMARCA2 activ: SMARCA2 (BRM) function activators, primary screen, cell-based, luminescence, high throughput. hit rate 1% among 370,000. AID 652017, 2013. activation, % at 9.1 µM. MG213 cells, MMTV-luciferase reporter, dexamethasone, overnight; in the data active = activation above about 7.8%;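 note: 0% = vehicle wells and 100% = reference activator wells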
Gli-Sufu confirm: Gli-SUFU pathway antagonists, confirmation, single concentration, luciferase luminescence, Sufu-KO-LIGHT cells; shares compounds with Gli-Sufu antag; Gli luciferase reporter; inhibition, % at 5 µM; hit rate 40% among 2,500; AID 602428, 2012;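 active = mean inhibition at 5 µM reaching about 45%, limit read from the data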;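 note: plate controls were DMSO-treated cells for no effect and wells lacking cells for full effect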
SufuKO cytotox: cytotoxicity in Sufu-KO-LIGHT cells, confirmation, cytotoxicity control for Gli-SUFU antagonist project, cell-based, ATP luminescence, single concentration; cytotoxicity, % at 5 µM; AID 651994, 2013; hit rate 32% among 2,500; shares compounds with Gli-Sufu antag;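 active = mean cytotoxicity at 5 µM above about 25%, limit read from the data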;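 note: cells exposed to compound overnight for roughly 16 to 18 hours; plate controls were DMSO wells with cells for no effect and medium without cells for full effect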
Wnt3a counter: Wnt3a reporter signal inhibition, confirmation, counter-screen for Gli-SUFU antagonist project, Wnt-LIGHT cells, luminescence, single concentration; AID 651995, 2013; Wnt3a-driven luciferase reporter; shares compounds with Gli-Sufu antag; inhibition, % at 6.25 µM; hit rate 20% among 2,500;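 active = mean inhibition above about 25%, limit read from the data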
Active calls of the source: *.

CCCNc1nc2c(c(=O)n(C)c(=O)n2C)n1Cc1cccc(C)c1 was read as 697 NFkB inh -9.0, Gli-Sufu antag 64.9*, Jurkat NFkB inh 28.5, SMARCA2 activ -1.7, Gli-Sufu confirm 59.1*, SufuKO cytotox 19.6 and Wnt3a counter 31.1*.
Screening Cn1cnc(CCNC(=O)C[C@H]2CC[C@H]3[C@@H](COC[C@H](O)CN3C(=O)Nc3ccc(F)cc3)O2)c1 returned esBAF inh 9.1.
`COc1ccc2cc(C(=O)NCc3ccccc3)[nH]c2c1` gave 697 NFkB inh 2.8, esBAF inh 24.1, Gli-Sufu antag 51.0, Jurkat NFkB inh -37.9, SMARCA2 activ 3.0, Gli-Sufu confirm 30.6, SufuKO cytotox 10.7 and Wnt3a counter -59.2.
For CS(=O)(=O)N(CC(=O)NC1CCCCCC1)Cc1ccc(Cl)cc1 the results were 697 NFkB inh 4.5, esBAF inh 3.9, Gli-Sufu antag 59.3*, Jurkat NFkB inh -18.2, SMARCA2 activ -0.3, Gli-Sufu confirm 28.1, SufuKO cytotox 3.4 and Wnt3a counter 6.6.
For Nc1ccc(N=Nc2ccc(O)cc2)c(N)n1 the results were Gli-Sufu antag 60.3*, SMARCA2 activ -0.5, Gli-Sufu confirm 39.3, SufuKO cytotox 25.8* and Wnt3a counter -205.6.
Screening CCn1c(=O)c2cc(C(=O)NCC(OC)OC)sc2c2ccccc21 returned 697 NFkB inh 22.3, esBAF inh -6.9, Gli-Sufu antag 50.2, Jurkat NFkB inh -4.7, SMARCA2 activ -1.8, Gli-Sufu confirm 28.8, SufuKO cytotox 2.3 and Wnt3a counter 2.8.
`Cc1ccc2c(c1)[nH]c1c(N3CCN(Cc4ccccc4)CC3)ncnc12` gave 697 NFkB inh 11.1, esBAF inh 8.9, Gli-Sufu antag 68.2*, Jurkat NFkB inh 28.0, SMARCA2 activ -6.5, Gli-Sufu confirm 62.6*, SufuKO cytotox 30.1* and Wnt3a counter 6.6.
Screening CCn1c(=NC(=O)CS(=O)(=O)c2ccc(C)cc2)sc2cccc(OC)c21 returned 697 NFkB inh -9.5, Gli-Sufu antag 68.0*, Jurkat NFkB inh 33.0, SMARCA2 activ -3.3, Gli-Sufu confirm 61.3*, SufuKO cytotox 23.0 and Wnt3a counter 36.5*.
`COCC(=O)N(C)C[C@H]1[C@H](c2ccc(-c3ccccc3)cc2)[C@H](CO)N1C(C)=O` gave esBAF inh 5.7.
O=C(NCC(c1ccco1)N1CCCC1)c1sc2ccccc2c1Cl (stereo not given) was read as 697 NFkB inh -10.2, esBAF inh -1.4, Gli-Sufu antag 51.3, Jurkat NFkB inh -10.9, SMARCA2 activ 0.8, Gli-Sufu confirm 15.7, SufuKO cytotox 11.1 and Wnt3a counter -81.1.
`c1ccc(Nc2nc(-c3cccnc3)cs2)nc1` gave 697 NFkB inh -127.5, Gli-Sufu antag -137.2, Jurkat NFkB inh -121.8 and SMARCA2 activ -0.2.
Screening COc1ccc(NC(=O)N(C)C[C@H]2OCCCC[C@@H](C)Oc3ccc(NC(=O)CCCN(C)C)cc3C(=O)N([C@@H](C)CO)C[C@H]2C)cc1 returned esBAF inh -0.8.
Screening CC1(C)Cc2c(sc3nc(-c4ccccc4)n(N)c(=O)c23)CO1 returned 697 NFkB inh -14.6, esBAF inh 42.6*, Gli-Sufu antag 74.0*, Jurkat NFkB inh -15.3, SMARCA2 activ 0.9, Gli-Sufu confirm 5.8, SufuKO cytotox -6.9 and Wnt3a counter -73.7.
COc1ccc(N/N=C(/Oc2ccc([N+](=O)[O-])cc2)C(C)=O)cc1 was read as 697 NFkB inh 5.9, Gli-Sufu antag 4.8, Jurkat NFkB inh 8.1 and SMARCA2 activ 3.4.
`CC(C(=O)NCCS(=O)(=O)c1ccc(Cl)cc1)S(=O)(=O)c1ccc(Cl)cc1` (stereo not given) gave 697 NFkB inh -15.6, Gli-Sufu antag 71.8*, Jurkat NFkB inh -22.0, SMARCA2 activ 1.2, Gli-Sufu confirm 18.2, SufuKO cytotox 5.8 and Wnt3a counter 5.2.
For COc1ccc(/C=N/NC(=O)c2cccnc2)cc1CN1CCCc2ccccc21 the results were 697 NFkB inh 24.7, Jurkat NFkB inh 1.7 and SMARCA2 activ -1.7.
Screening Cc1cccnc1CN1CCN(C(=O)c2cc(COc3ccc4ncccc4c3)on2)CC1 returned 697 NFkB inh -46.7, Gli-Sufu antag 62.4*, Jurkat NFkB inh 25.7, SMARCA2 activ -6.1, Gli-Sufu confirm 66.2*, SufuKO cytotox 27.3* and Wnt3a counter 27.0*.
Screening Cc1cc(/C=c2/sc3nc4ccccc4n3c2=O)c(C)n1-c1ccccn1 returned 697 NFkB inh -74.7, esBAF inh -79.4, Gli-Sufu antag 85.7*, Jurkat NFkB inh 1.3, SMARCA2 activ -10.8, Gli-Sufu confirm 93.6*, SufuKO cytotox 29.0* and Wnt3a counter 103.7*.
`C=CCNC1=C(Cl)C(=O)c2ccccc2C1=O` gave 697 NFkB inh -19.2, Gli-Sufu antag 55.7*, Jurkat NFkB inh -12.5, SMARCA2 activ -0.3, Gli-Sufu confirm 30.2, SufuKO cytotox 5.2 and Wnt3a counter 78.7*.
Screening Cc1ccc(S(=O)(=O)Nc2ccc3c(c2)CC(=O)N([C@H](C)CO)C[C@@H](C)[C@@H](CN(C)C(=O)Nc2ccccc2)O3)cc1 returned esBAF inh 2.6.
CCC(C)[C@H](NC(=O)c1cn(CC)c2cc3c(cc2c1=O)OCO3)C(=O)NCCCn1ccnc1 (stereo not given in full) was read as 697 NFkB inh -8.3, esBAF inh -2.3, Gli-Sufu antag 53.1, Jurkat NFkB inh 0.8, SMARCA2 activ -2.1, Gli-Sufu confirm 4.7, SufuKO cytotox -9.4 and Wnt3a counter 18.1.
For COCC#Cc1cnc2c(c1)C(=O)N([C@H](C)CO)C[C@H](C)[C@@H](CN(C)C(C)=O)O2 the results were esBAF inh 3.4.
`Cc1ccc(S(=O)(=O)N(C)C[C@H]2Oc3c(NC(=O)c4cc(C)nn4C)cccc3C(=O)N([C@@H](C)CO)C[C@@H]2C)cc1` gave esBAF inh -0.7.
For CN(C)CCCNc1nc(-c2ccc(Cl)cc2)nc2ccccc12 the results were 697 NFkB inh 1.2, esBAF inh 3.0, Gli-Sufu antag 69.4*, Jurkat NFkB inh 23.0, SMARCA2 activ 1.1, Gli-Sufu confirm 34.5, SufuKO cytotox 27.4* and Wnt3a counter -73.0.
Screening COc1ccccc1CNC(=O)C[C@H]1C=C[C@@H](NC(=O)CN(C)C)[C@H](CO)O1 returned esBAF inh -3.2.

From PubChem
